Laboratory results published in PubChem BioAssay AID1347150 (National Center for Advancing Translational Sciences (NCATS), 2019).
Records with an inconclusive call do not appear. Entries that show only a call come without a potency. Calls of active or inactive are those of the source. The call rests on the fitted dose curve; in most records, active means well fitted curve in the direction sought with a large enough effect; inconclusive means small, poorly fitted or top-dose-only effect, or another doubt; inactive means no such curve, though single readings can be large or run the other way.

Each compound was assayed on Zika virus NS2B-NS3 protease (linked) (assay: Optimization screen NINDS AMC qHTS for Zika virus inhibitors: Linked NS2B-NS3 protease assay). Details: recombinant linked NS2B-NS3 protease, AMC fluorogenic substrate; series mostly up to 52.5 µM.
Outline: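 Compounds tested in dose response, 15 min at room temperature with 1 nM linked NS2B-NS3 protease, pH 8.0 Tris/Tween buffer. Reaction started with 10 microM AMC substrate; fluorescence (340/450 nm) gain over 15 min, normalized to controls, Hill-fitted.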

With `CCOc1ccc(C2C(=O)N(C3CCCCC3)CC(=O)N2Cc2ccc(F)cc2)cc1OC` (configuration not stated) as the compound, how does the Potency read?
The Potency was “inactive”.

With `CC[C@@H](C)[C@H]1O[C@]2(CC[C@H]1C)C[C@@H]1C[C@@H](CC=C(C)[C@@H](O[C@H]3C[C@H](OC)[C@@H](O[C@H]4C[C@H](OC)[C@@H](O)[C@H](C)O4)[C@H](C)O3)[C@@H](C)C=CC=C3CO[C@@H]4[C@H](O)C(C)=C[C@@H](C(=O)O1)[C@]34O)O2` as the compound, how does the Potency read?
The Potency was “inactive”.

How did the Potency turn out when `CO[C@H]1C[C@H](O[C@@H]2/C(C)=C/C[C@@H]3C[C@@H](C[C@]4(CC[C@H](C)[C@@H](C5CCCCC5)O4)O3)OC(=O)[C@@H]3C=C(C)/C(=N/O)[C@H]4OC/C(=C\C=C\[C@@H]2C)[C@]43O)O[C@@H](C)[C@@H]1O` was run?
Its Potency is “inactive”.

How did the Potency turn out when `CC(=O)Nc1ccc([C@H](C)C(=O)Nc2ncc(C(C)C)s2)cc1` was run?
The Potency was “inactive”.

For `O=C1c2c(O)ccc([N+](=O)[O-])c2C(=O)c2c([N+](=O)[O-])ccc(O)c21`, which Potency is on record?
Its Potency is 44.1 µM (active).

How did the Potency turn out when `CC1OC(OC2C(O)CC(OC3C(O)CC(OC4CCC5(C)C(CCC6C5CC(O)C5(C)C(C7=CC(=O)OC7)CCC65O)C4)OC3C)OC2C)CC(O)C1O` (configuration not stated) was run?
The Potency was “inactive”.

Which Potency does the source give for `CC[C@@H]1O[C@]2(C=C[C@@H]1C)C[C@H]1C[C@H](CC=C(C)[C@@H](O[C@@H]3C[C@H](OC)[C@H](O[C@@H]4C[C@H](OC)[C@H](O)[C@H](C)O4)[C@H](C)O3)[C@@H](C)C=CC=C3CO[C@@H]4[C@@H](O)C(C)=C[C@@H](C(=O)O1)[C@]34O)O2` here?
The Potency was “inactive”.
